PubChem BioAssay (NCATS)
Inconclusive results are not listed. A number with no mark means an inactive call. Activity calls are given as the source filed them. The call rests on the fitted dose curve; in most records, active means well fitted inhibition curve with a large enough effect; inconclusive means small, poorly fitted or top-dose-only effect; inactive means no such curve, though single readings can be large or run the other way.

Molecular target: Retinaldehyde dehydrogenase 3 (Homo sapiens) (UniProt P47895)
Assay: qHTS for Inhibitors of the Aldehyde Dehydrogenase Family (ALDH1A3) Confirmatory screens (AID 2061311); further: nearly all actives have a fitted effect of over 60% in size
Details: ALDH inhibition qHTS; series mostly up to 46 µM; activity change, negative = inhibition: at the top concentration
On the % scale 0 is the no-effect control and ±100 the full control effect; potency means the concentration at half of the fitted maximal effect.

Structure (SMILES)	activity change, negative = inhibition [%]	outcome	Potency
CCOc1ccc(CCNC(=O)c2cc3sccc3n2CC)cc1OCC	-29	–	–
N#Cc1ccccc1NC(=O)Cn1cnc2onc(-c3cccc(F)c3)c2c1=O	–	inactive; activator	–
Cn1ncc2c(C(=O)NCc3ccc(F)cc3)cc(-c3ccc(F)cc3)nc21	-26.5	–	–
CNC(=O)c1cccc(-c2ccc(C(C)(C)C#N)cc2)n1	–	–	8.91 µM (active)
Cc1ccc([S+](=O)([O-])c2nnn3c2nc(N2CCC(F)CC2)c2ccccc23)cc1	-40.4	–	–
CCOc1ccc(NC(=O)C(=O)NCCc2ccccc2)cc1	–	inactive; activator	–
COc1ccc(OC)c(-c2cc(-c3cccs3)nc3c(C)noc23)c1	–	–	12.6 µM (active)
CCn1nc(-c2cccc(-c3ccnn3C)c2)nc1N(C)C	–	inactive	–
Cc1cccc(-c2ccc(CN)cc2)c1	3.83	–	–
COc1cccc(-c2nccc3c(=O)cc(N4CCOCC4)oc23)c1	-0.403	–	–
COc1ccc(NC(=O)N2CCC(CC(=O)NCc3ccccc3)C2)cc1OC (stereo not given)	-9.78	–	–
COc1ccc(-c2ccccc2C(=O)NCc2ccccn2)nn1	-5.34	–	–
O=C(Nc1ccccc1Cl)c1nc2cccnc2n(Cc2ccccc2)c1=O	-11	–	–
COc1ccc(Cl)cc1NC(=O)c1cc2nc(-c3ccc(C)cc3)cc(C(F)(F)F)n2n1	–	inactive	–
CCOC(=O)c1noc2ncnc(Nc3ccc(C)c(F)c3)c12	-12.2	–	–
O=C(Cn1c(=O)n(Cc2cccs2)c(=O)c2cccnc21)Nc1ccccc1F	-21.9	–	–
CCc1ccccc1NC(=O)c1ccc(F)c(S(=O)(=O)N2CCN(c3cccc(Cl)c3)CC2)c1	4.87	–	–
O=C(CSc1nc2c(cnn2-c2ccc(F)cc2)c(=O)[nH]1)Nc1ccc(Br)cc1	–	inactive	–
O=S(=O)(c1ccccc1)c1nnn2c1nc(NC1CCCC1)c1ccccc12	-33	–	–
COc1ccc(N2CCN(C(=O)CS(=O)(=O)c3cccc4nsnc34)CC2)cc1	2.92	–	–

Structure (SMILES)	activity change, negative = inhibition [%]	outcome	Potency
O=C(Nc1ccc(Oc2ccccc2)cc1)c1ccc(F)c(S(=O)(=O)N2CCN(c3cccc(Cl)c3)CC2)c1	–	inactive	–
CCOc1cccc(CNC(=O)c2ccc(N3CCCC3)c(NC(=O)NCc3ccccc3)c2)c1	1.95	–	–
O=C(Nc1ccc([C@@H](O)[C@H]2COCC(=O)N2CCCc2ccccc2)cc1)c1ccco1	-46.4	–	–
OCc1ccc(-c2ccc3nnc(-c4ccccn4)n3n2)cc1	-22.1	–	–
COc1cc(CNC(=O)c2ccc(NC(=O)N3CCCCc4ccccc43)cc2)cc(OC)c1OC	-21.7	–	–
CCc1cccc(C)c1NC(=O)CSc1nc2ccncc2[nH]1	2.34	–	–
COc1ccc(-c2nnc3ccc(NCCc4ccccc4)nn23)nc1	–	–	20 µM (active)
Cn1ncc2c(C(=O)NCC(F)(F)F)cc(-c3ccccc3F)nc21	-45.3	–	–
c1cnc(-c2noc(-c3nc(-c4ccc5c(c4)OCO5)no3)n2)cn1	–	inactive	–
Cc1cc2nc3n(c(=O)c2n1CC(=O)Nc1ccc(Br)cc1F)CCC3	-4.3	–	–
O=C(CSc1nc(-c2cccs2)nc2cc(=O)[nH]n12)Nc1cccc(C(F)(F)F)c1	-32.5	–	–
COc1ccccc1-n1c(=O)c(C(=O)NC(C)C)nc2cccnc21	–	inactive	–
Cn1c(Oc2cccc(Cl)c2)nc2c1c(=O)n(Cc1ccccc1Cl)c(=O)n2C	–	–	31.6 µM (active)
O=C(NCc1ccc(F)cc1)c1nc(-c2ccc(Cl)nc2)c2cnccn12	-11.7	–	–
Cc1nonc1OCCn1cc(-c2ccc(CO)o2)nn1	1.88	–	–
Cc1cc2ncc(C(=O)NCCc3ccccc3F)cn2n1	-13.1	–	–
Fc1cccc(Cc2noc(-c3nc(-c4ccc5c(c4)OCO5)no3)n2)c1	-2.24	–	–
CCc1nn2c(=O)c(S(=O)(=O)Nc3cccc(F)c3)c(C)nc2s1	4.3	–	–
COc1cc(F)ccc1-c1cnc2n[nH]c(-c3sccc3C)c2n1	–	inactive	–
Cc1ccc(-n2c(=O)c3c(cnn3C)n(CC(=O)Nc3cccc(Cl)c3)c2=O)cc1	4.67	–	–
